Assay [1] has as its system Danio rerio larvae Tg(actc1b:ZsGreen-LC3), 3 dpf. The assay can be described thus: LC3 puncta relative area vs vehicle, without NH4Cl (log2 fold change); higher = more autophagosomes. The settings on record: 10 µM; treatment time 16 h; NH4Cl: none. As for the experimental part: (§1)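 Transgenic Tg(actc1b:ZsGreen-map1lc3) zebrafish larvae (2 dpf) were treated for 16 h with Tocris library compounds at 10 µM (n = 12 larvae per compound). Skeletal-muscle LC3 puncta area relative to body area was measured by high-content confocal imaging before and after 4 h of 100 mM NH4Cl (autophagic flux), normalised to vehicle (DMSO), and reported as log2 fold change.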

Assay [2] shares this test system. Kind of assay: LC3 puncta relative area vs vehicle, with NH4Cl (autophagic flux) (log2 fold change); higher = more autophagy. Conditions: 10 µM; treatment time 16 h; NH4Cl: + 100 mM, 4 h. As for the experimental part:
as §1

Counter-ions that a name gives are not always drawn.

In the case of `O=C(O)C1=CCNCC1` [Isoguvacine hydrochloride], the “LC3 puncta (log2)” value in assay [1] came out at 0.169.

As for `C/N=C(/NC#N)NCCSCc1csc(NC(=N)N)n1` [Tiotidine], in assay [2], the “LC3 puncta (log2)” value stood at 0.667.
